From PubChem BioAssay (NCATS)
Inconclusive results are not listed. A number with no mark means an inactive call. Calls come from the whole dose curve; as a rule, active = well fitted activation curve with a large enough effect; inconclusive = small, poorly fitted or top-dose-only effect; inactive = flat fitted curve, though single readings scatter.

Experiment: Cellular Toxicity (caspase-3) H-4-II-E (AID 663);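 note: cells exposed to compound for 16 hr before readout; 0% = DMSO basal and 100% = 100 µM tamoxifen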
Settings: H-4-II-E rat hepatoma; Potency: caspase-3 activation; series mostly up to 92.2 µM; caspase-3 activation: at the top concentration
Text: NIH Chemical Genomics Center [NCGC]
NIH Molecular Libraries Screening Centers Network [MLSCN]
National Institutes of Environmental Health Sciences [NIEHS]
National Toxicology Program [NTP]
We have developed a 1536-well cell-based assay for quantitative high throughput screening (qHTS) against a number of cell lines to determine in vitro caspase 3/7 of small molecules. This particular assay uses the H-4-II-E cell line which is derived from rat hepatoma.
NCGC Assay Protocol Summary:
The Caspase-Glo 3/7 assay (Promega) is a homogeneous method to measure caspase-3 and caspase-7 activities in cultured cells. The quantitation of caspase 3/7 activity is based on the cleavage of a peptide-aminoluciferin substrate. After caspase cleaves the substrate the free aminoluciferin is liberated and serves as the substrate of luciferase, which generates the light. The luminescent signal is proportional to amount of caspase 3/7 activity present.
Using the Caspase-Glo 3/7 assay, the amount of caspase 3/7 activity was measured in the H-4-II-E cell line with complete culture medium following compound treatment for 16 hours. The assay was performed in opaque white 1536-well plates. In the screen, tamoxifen and doxorubicin were used as positive controls. Library compounds were measured for their ability to cause the activation of caspase 3/7 in the cell line, as reflected by an increase in luminescence signal, in a concentration-dependent manner. Data were normalized to the controls for basal activity (DMSO only) and 100% stimulation (100 uM tamoxifen). AC50 values were determined from concentration-response data modeled with the standard Hill equation.
qHTS protocol for caspase 3/7 assay in H-4-II-E cells
[Step] [Parameter] [Value] [Description]
1. Reagent; 5 uL; 1500 H-4-II-E cells/well
2. Time; 5 hr; 37 °C incubation
4. Controls; 23 nL; Tamoxifen 0.23 uM to 100 uM & Doxorubicin 7.0 pM to 100 uM
5. Time; 16 hr; 37 °C incubation
6. Reagent; 5 uL; Caspase-Glo 3/7 reagent
7. Time; 20 min; Room Temperature
8. Detection; Luminescence; Viewlux plate reader
Keywords: caspase 3/7, apoptosis, H-4-II-E cell line, luminescence, NTPHTS, NTPHTS_NCGC, NIEHS, EPA, DSSTox, MLSMR, MLSCN, NIH Roadmap, qHTS, NCGC

Q: For `BrC(Br)Br`, which “caspase-3 activation” value is on record?
A: 0.875%

Q: For `Oc1ccc(Cl)c(Cl)c1Cl`, which “caspase-3 activation” value is on record?
A: 3.79%

Q: For `O=S(=O)(Cl)c1ccccc1`, which “caspase-3 activation” value is on record?
A: -0.19%

Q: With `Cl/C=C/CCl` as the compound, how does the “caspase-3 activation” value read?
A: 0.11%

Q: With `CCOS(C)(=O)=O` as the compound, how does the “caspase-3 activation” value read?
A: -0.928%

Q: For `O=C(O)C(Cl)Br` (stereo not given), which “caspase-3 activation” value is on record?
A: -0.0988%

Q: Which “caspase-3 activation” value does the source give for `CCOP(=O)(OCC)OCC` here?
A: 0.316%

Q: Which “caspase-3 activation” value does the source give for `CCCC[N+](=O)[O-]` here?
A: -0.317%

Q: For `O=C(Cl)c1ccccc1F`, which “caspase-3 activation” value is on record?
A: -0.445%

Q: Which “caspase-3 activation” value does the source give for `COc1cc(-c2ccc(N)c(OC)c2)ccc1N` here?
A: 1.2%

Q: With `O=P(OCCCl)(OCCCl)OCCCl` as the compound, how does the “caspase-3 activation” value read?
A: 0.318%

Q: For `CCCCNC(=O)n1c(NC(=O)OC)nc2ccccc21`, which “caspase-3 activation” value is on record?
A: 1.26%

Q: For `C=CC(=O)OCC(C)C`, which “caspase-3 activation” value is on record?
A: -0.195%

Q: Which “caspase-3 activation” value does the source give for `CCCCCc1cc(O)cc(O)c1` here?
A: 5.28%

Q: With `COP(=S)(OC)SCn1nnc2ccccc2c1=O` as the compound, how does the “caspase-3 activation” value read?
A: -0.882%

Q: With `OCCOCCO` as the compound, how does the “caspase-3 activation” value read?
A: 0.385%

Q: Which “caspase-3 activation” value does the source give for `Nc1cc(Cl)ccc1O` here?
A: 5.89%

Q: Which “caspase-3 activation” value does the source give for `OCC(Cl)CCl` (stereo not given) here?
A: 2.32%

Q: With `O=[N+]([O-])c1cc(Cl)c(Cl)c(Cl)c1` as the compound, how does the “caspase-3 activation” value read?
A: 8.74%

Q: For `O=Cc1ccc(Cl)cc1Cl`, which “caspase-3 activation” value is on record?
A: 1.07%

Q: With `C=CC=O` as the compound, how does the “caspase-3 activation” value read?
A: -0.0725%

Q: With `S=C1NCCN1` as the compound, how does the “caspase-3 activation” value read?
A: 0.823%

Q: Which “caspase-3 activation” value does the source give for `Cc1cc(-c2cc(C)c(N)c(C)c2)cc(C)c1N` here?
A: -0.109%

Q: Which “caspase-3 activation” value does the source give for `ClCC(Cl)CCl` here?
A: -0.169%

Q: Which “caspase-3 activation” value does the source give for `CCOC(=O)CC(SP(=O)(OC)OC)C(=O)OCC` (stereo not given) here?
A: -0.122%

Q: With `Nc1ccc([N+](=O)[O-])cc1N` as the compound, how does the “caspase-3 activation” value read?
A: 5.42%

Q: Which “caspase-3 activation” value does the source give for `O=C(O)CBr` here?
A: 0.0812%

Q: Which “caspase-3 activation” value does the source give for `CC(C)(Cl)Cl` here?
A: -0.638%

Q: With `Cc1ccc(N)c(C)c1` as the compound, how does the “caspase-3 activation” value read?
A: 1.43%

Q: With `CC(C)(C)c1ccccc1O` as the compound, how does the “caspase-3 activation” value read?
A: 0.422%

Q: With `C=CC(=O)OC` as the compound, how does the “caspase-3 activation” value read?
A: 0.533%

Q: With `CN1CSC(=S)N(C)C1` as the compound, how does the “caspase-3 activation” value read?
A: 6.14%

Q: With `CN=C=O` as the compound, how does the “caspase-3 activation” value read?
A: 0.00674%

Q: Which “caspase-3 activation” value does the source give for `Oc1cc(Cl)c(Cl)c(Cl)c1Cl` here?
A: 8.13%

Q: With `CN(C)c1ccc(N)cc1` as the compound, how does the “caspase-3 activation” value read?
A: 0.176%

Q: Which “caspase-3 activation” value does the source give for `CNC(=O)O/N=C/C(C)(C)S(C)=O` (stereo not given) here?
A: 0.302%

Q: For `COc1ccc(C=O)cc1`, which “caspase-3 activation” value is on record?
A: 1.05%

Q: For `CCCCCCCCCCCCCl`, which “caspase-3 activation” value is on record?
A: 1.15%

Q: For `COC(C)(C)C`, which “caspase-3 activation” value is on record?
A: -0.716%

Q: Which “caspase-3 activation” value does the source give for `O=[N+]([O-])c1ccc(Cl)c(Cl)c1Cl` here?
A: 0.762%
